# PTK2B oligo ant: antagonists of Pyk2 self-association, primary screen, Q293 cells, FERM NanoBiT luminescence, HTS; Protein-tyrosine kinase 2-beta (Homo sapiens), Q14289; stronger effect = lower value; z-score (the deposit names both 25 µM and 10 µM); 99,000 compounds, 0.83% hits;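 active = Z-score of -3 or lower, scaled per plate to the spread of control and sample wells; inactive = z-score above -3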;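 note: negative z-score means lost luminescence so less FERM oligomerization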
# CYP2C19 inhib: blockers of cytochrome P450 2C19 activity – biochemical, luminescence, ADME assay, primary screen; CYP2C19 Supersomes, luciferin-H EGE luminescence, 30 min; inhibition, % at 5 µM; 96,000 compounds, 21% hits;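 active = CYP2C19 inhibition above a set limit at 5 µM in the primary screen, cut at about 50% in these data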;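 note: plate controls were negative control wells for no effect and 2.5 mM tranylcypromine positive control for full effect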
# Target sequence (P33261 whole entry, looked up): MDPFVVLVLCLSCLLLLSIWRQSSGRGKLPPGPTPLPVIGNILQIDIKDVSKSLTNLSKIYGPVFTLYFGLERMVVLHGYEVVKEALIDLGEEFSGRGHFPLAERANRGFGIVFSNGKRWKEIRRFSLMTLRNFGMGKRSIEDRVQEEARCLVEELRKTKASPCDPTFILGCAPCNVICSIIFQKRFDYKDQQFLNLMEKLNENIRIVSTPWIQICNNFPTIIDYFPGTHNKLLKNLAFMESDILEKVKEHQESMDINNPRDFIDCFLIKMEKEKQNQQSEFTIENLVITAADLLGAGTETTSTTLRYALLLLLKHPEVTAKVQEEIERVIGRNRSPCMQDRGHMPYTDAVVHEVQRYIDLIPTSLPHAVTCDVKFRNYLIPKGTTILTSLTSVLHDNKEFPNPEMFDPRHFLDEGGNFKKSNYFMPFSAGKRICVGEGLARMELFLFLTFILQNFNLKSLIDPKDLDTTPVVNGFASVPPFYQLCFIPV
# CYP2C9 inh: blockers of cytochrome P450 2C9 activity – biochemical, luminescence, ADME assay, primary screen; P11712; CYP2C9 Supersomes, luciferin-H conversion; inhibition, % at 5 µM; 96,000 compounds, 20% hits;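 active = blocking of liver enzyme CYP2C9 beyond about 50% at 5 µM, limit read from the data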
# CYP2C19 act: human CYP2C19 activators, primary screen, biochemical, luminescence; Cytochrome P450 2C19 (Homo sapiens), P33261; recombinant CYP2C19, luciferin-H EGE luminescence; stronger effect = higher value; 0 = fully inhibited enzyme, 1 = untreated enzyme; activation factor at 5 µM; 96,000 tested, under 10 active;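 active = activation factor of at least 2 at 5 µM in the primary screen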;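 note: 0 = wells with 2.5 mM tranylcypromine and 1 = vehicle-only wells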
# CYP2C9 act: human CYP2C9 activators, primary screen, biochemical, luminescence; activation factor at 5 µM; recombinant CYP2C9, luciferin-H conversion; stronger effect = higher value; factor 1 = untreated enzyme, 0 = blocked; 96,000 compounds, 1.4% hits; Cytochrome P450 2C9 (Homo sapiens), P11712;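 active = activation factor of 2 or more for CYP2C9 at a 5 µM dose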;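 note: 0 = sulfaphenazole-blocked wells and 1 = vehicle-only wells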
# * marks the source's active call; other numbers are inactive results; . = no result given; ! = repeats disagree. In the library only some 28% were active in any assay of this set; here they are far more common.
SMILES,PTK2B oligo ant,CYP2C19 inhib,CYP2C9 inh,CYP2C19 act,CYP2C9 act
O=C(CCCC1=NS(=O)(=O)c2ccccc2N1)N1CCC2(CC1)OCCO2,-0.21,-1,2,1,1
COc1cc(/C=N/NP(=S)(c2ccccc2)c2ccccc2)ccc1O,-0.42,42,82*,0.6,0.2
O=C(C1CCC(=O)N1C1CCCCC1)N1CCC2(CC1)OCCO2 (stereo not drawn),1.9,3,9,1,0.9
O=C(NC1CC1)C1CSC(c2cccnc2)=N1 (stereo not drawn),-0.6,-5,0,1,1
Cc1ccccc1C(O)(Cc1ccccc1)C1CN2CCC1CC2 (stereo not drawn),1.2,11,23,0.9,0.8
CCN(CC)C(=O)c1ccc(NC(=O)Cn2nc(C)c3ccccc3c2=O)cc1,1.8,66*,19,0.3,0.8
CN(C)CCN=Cc1c(O)n(-c2cccc(C(F)(F)F)c2)c(=O)[nH]c1=O,0.87,-12,-21,1.1,1.2
O=c1[nH]c(=O)n(Cc2ccccc2)c(O)c1C=NCCCn1ccnc1,0.46,7,64*,0.9,0.4
CCCNS(=O)(=O)c1ccc(OCC(=O)N2CCN(Cc3ccccc3)CC2)cc1,0.43,22,52*,0.8,0.5
CCCCn1c(O)c(C=NC2CC3CCC2(C)C3(C)C)c(=O)[nH]c1=O (stereo not drawn),-2.1,11,38,0.9,0.6
OC12CCCCC1C(c1ccccc1)NCC2 (stereo not drawn),1.3,-1,0,1,1
COc1cc(OC)c(OC)cc1CNC(C)C(O)c1ccccc1 (stereo not drawn),1.4,67*,-16,0.3,1.2
CCC(CC)N1CCN(C(=O)Cc2ccccc2)CC1,0.59,.,.,.,.
O=C(COc1ccc(S(=O)(=O)N2CCCCC2)cc1)N1CCN(Cc2ccccc2)CC1,1.5,2,11,1,0.9
O=C(CN1C2CCC1CC(O)(c1cccnc1)C2)Nc1ccc2c(c1)OCO2 (stereo not drawn),1.2,-13,3,1.1,1
Cc1cccc(OCC(=O)N2CCN(Cc3ccncc3)CC2)c1,0.55,92*,88*,0.1,0.1
Fc1ccccc1N1CCN(Cc2c(F)cccc2F)CC1,-0.99,100*,63*,0,0.4
O=[N+]([O-])c1ccccc1CNCCc1ccc(F)cc1,-0.22,86*,-3,0.1,1
O=C(C(Cc1ccccc1)NS(=O)(=O)c1ccc(F)cc1)N1CCC2(CC1)OCCO2 (stereo not drawn),-0.87,80*,37,0.2,0.6
C=Cn1c(P(=S)(N2CCOCC2)N2CCOCC2)cc2c1CCCC2,0.58,34,8,0.7,0.9
Cn1nc(-c2ccc(OCC(=O)N3CCN(Cc4ccccc4)CC3)cc2)c2ccccc2c1=O,0.01,80*,79*,0.2,0.2
CCCCn1c(O)c(C=NCCCn2ccnc2)c(=O)[nH]c1=O,-0.3,22,46,0.8,0.5
CCCCCCn1c(O)c(C=NC2CCN(Cc3ccccc3)CC2)c(=O)[nH]c1=O,0.26,26,73*,0.7,0.3
CNCC1(c2ccccc2)CCCC1,0.9,3,7,1,0.9
COc1cc(-n2c(=S)[nH]c3ccccc3c2=O)c(Cl)cc1Cl,-1.4,90*,58*,0.1,0.4
SMILES,PTK2B oligo ant,CYP2C19 inhib,CYP2C9 inh,CYP2C19 act,CYP2C9 act
CCN1CCC2(CCNC2)C1 (stereo not drawn),0.25,-24,-19,1.2,1.2
CCN(CC)CCCOC(=O)C(OC(C)C)(c1ccccc1)c1ccccc1,-0.93,.,.,.,.
Cc1cccc(C2=NCC(=O)N(CC(=O)NCc3ccco3)c3sc4c(c32)CCCC4)c1,-0.49,51*,59*,0.5,0.4
CC(C)NS(=O)(=O)c1ccc(OCC(=O)N2CCN(Cc3ccccc3)CC2)c(Cl)c1,0.85,54*,71*,0.5,0.3
CCOc1cc(C2NCc3ccccc3-n3cccc32)ccc1O (stereo not drawn),-0.6,61*,75*,0.4,0.3
COc1ccccc1-n1c(O)c(C=NCCCn2ccnc2)c(=O)[nH]c1=O,0.68,8,16,0.9,0.8
CCC(=NCCO)c1c(O)n(C2CCCCC2)c(=O)[nH]c1=O,-0.7,61*,37,0.4,0.6
c1ccc(C2=NP(N3CCOCC3)(N3CCOCC3)=NC(N3CCOCC3)=N2)cc1,.,-6,-14,1.1,1.1
FC(F)(F)c1ccc2c(c1)NP(=S)(N1CCOCC1)c1nccn1-2 (stereo not drawn),-0.37,61*,48,0.4,0.5
COc1ccc(CN2CCCCC2c2cccnc2)cc1C (stereo not drawn),0.24,80*,15,0.2,0.9
CC(c1ccccc1)n1cncc1C(=O)N1CCCC1=O (stereo not drawn),0.19,48,37,0.5,0.6
O=C(NC(Cc1ccccc1)C(=O)N1CCC2(CC1)OCCO2)C1CCCCC1 (stereo not drawn),1.4,18,15,0.8,0.8
CCC(=O)N1N=C2C3CCN(CC3)C2C1c1ccccc1 (stereo not drawn),-0.12,-1,-14,1,1.1
O=c1[nH]c(=O)n(CCC2=CCCCC2)c(O)c1C=NC1CCN(Cc2ccccc2)CC1,0.97,31,80*,0.7,0.2
CC(=O)OC1(c2ccccc2)CCN(C)C2CCCCC21 (stereo not drawn),0.09,-20,-31,1.2,1.3
CN(C)c1ccc(P(=S)(N(C)C)N(C)C)cc1,-0.67,95*,5,0,0.9
O=C(Nc1cccc2ccccc12)c1nn(C23CC4CC(CC(C4)C2)C3)cc1Br,-0.12,36,3,0.6,1
COc1ccccc1N1CCN(Cc2ccc(Cl)cc2Cl)CC1,-0.44,56*,23,0.4,0.8
CCN(CC)CCCN=C(C)c1c(O)n(-c2ccccc2)c(=O)[nH]c1=O,-0.01,-5,-5,1.1,1.1
Cn1cc(C(=O)c2ccccc2)c2ccccc21,.,23,-192,0.8,2.9*
CC(C)Oc1cc(-n2c(=S)[nH]c3ccccc3c2=O)c(Cl)cc1Cl,-2.5,90*,72*,0.1,0.3
O=c1[nH]c(=O)n(Cc2ccc(F)cc2)c(O)c1C=NCCCO,1.3,-3,-6,1,1.1
O=C1NC(=O)N(C2CCCCC2)C(=O)C1C1c2ccccc2C(=O)N1Cc1ccccc1 (stereo not drawn),0,8,47,0.9,0.5
COc1ccc(CN2CCN(c3ccccc3)CC2)c(C)c1C,0.17,83*,-3,0.2,1
COc1cc(CN2CCN(C(=O)COc3ccccc3)CC2)cc(OC)c1OC,0.23,10,9,0.9,0.9
O=C(CSC1c2ccccc2-c2ccccc21)N/N=C/c1ccccc1O,-1.1,59*,53*,0.4,0.5
CCC(=Nc1ccccc1NC(C)=O)c1c(O)n(C)c(=O)n(C)c1=O,1.6,15,34,0.8,0.7

# From PubChem
